In PubChem BioAssay (NCATS):
Calls of active or inactive are those of the source. Where a call stands in place of a potency, no number is given. Calls follow the shape of the dose curve; as a rule, active = well fitted activation curve with a large enough effect; inconclusive = small, poorly fitted or top-dose-only effect; inactive = no such curve, though single readings can be large or run the other way.

Molecular target: Parathyroid hormone/parathyroid hormone-related peptide receptor (Homo sapiens) (UniProt Q03431)
Sequence (Q03431 whole entry, looked up): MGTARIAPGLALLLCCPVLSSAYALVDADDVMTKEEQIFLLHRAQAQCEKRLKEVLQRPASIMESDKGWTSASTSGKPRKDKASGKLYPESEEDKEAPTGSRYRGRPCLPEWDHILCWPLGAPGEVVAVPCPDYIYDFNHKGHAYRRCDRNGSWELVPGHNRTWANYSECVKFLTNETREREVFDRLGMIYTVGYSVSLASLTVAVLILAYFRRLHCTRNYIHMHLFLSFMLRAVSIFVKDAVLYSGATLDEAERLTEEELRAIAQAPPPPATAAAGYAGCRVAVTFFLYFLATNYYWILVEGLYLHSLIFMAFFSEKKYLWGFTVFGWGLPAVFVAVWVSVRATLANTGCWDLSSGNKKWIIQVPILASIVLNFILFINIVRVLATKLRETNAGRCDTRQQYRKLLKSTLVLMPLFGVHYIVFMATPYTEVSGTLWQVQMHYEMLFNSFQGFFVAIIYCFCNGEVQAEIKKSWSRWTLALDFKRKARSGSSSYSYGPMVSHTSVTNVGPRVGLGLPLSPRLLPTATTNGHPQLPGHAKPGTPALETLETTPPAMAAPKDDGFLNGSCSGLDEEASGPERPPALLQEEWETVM
Assay: qHTS for PTHR1 Agonists: Optimization Screen against the NCGC LOPAC library (AID 1347079)
Settings: HEK293 GP2 PTHR1 GloSensor cAMP luminescence, 1 h; series mostly up to 57.1 µM
Description: The goal of the proposed studies is to discover new compounds that act as potent agonists on the parathyroid hormone receptor type-1 (PTHR1). The PTHR1 plays critical roles in maintaining blood calcium and phosphate levels, as well as in controlling bone remodeling. PTHR1 agonists could thus be useful for treating diseases such as hypoparathyroidism and osteoporosis. In the former disease, an agonist drug would help maintain normal blood calcium and phosphate levels under conditions of parathyroid hormone deficiency. In the latter disease, an agonist drug would stimulate new bone formation and thus reduce the risk of fracture, under conditions of bone fragility, as occurs in aging. We performed an optimization assay of the quantitative high-throughput screening (qHTS) for the parathyroid hormone receptor type-1 (PTHR1) against the NCGC LOPAC library collection of […] compounds using a unique HEK-293-derived cell line (GP2) that expresses the PTHR1 and a GloSensor cAMP reporter construct. Increase in signal (activation / agonist) is the desired outcome for compounds of interest. NIH Chemical Genomics Center [NCGC] NIH Molecular Libraries Probe Production Centers Network [MLPCN] MLPCN Grant: P01 DK011794 Assay Submitter (PI): Thomas Gardella PhD, Massachusetts General Hospital
Reagents / Controls: M-PTH (1-15) peptide hormone fragments was provided by the assay provider and was used as a control. Column 1 was treated with M-PTH titration (1:2 dilution) beginning with a final concentration of 10uM. Column 2 was treated with M-PTH final concentration of 10uM. Columns 3 and 4 were treated with DMSO only to assess background and noise signal. Assay Steps: Four microLiter of cells suspension was dispensed in a 1536-well assay plate at a final density of 3000 cells/well. The plates were incubated overnight, after which 4uL of 0.5mM of BloTium Luciferin plus 0.5mM IBMX was added. Next, the plate was incubated at 37C for 1hr before 23nL of compound (at various final concentrations from 40uM to 0.32uM) and control were added using a 1536-well array Kalypsys pin-tool. The treated plates were again incubated at 37C for another hour. Luminescence signal was obtained using the PerkinElmer ViewLux plate reader after 15min or room temperature incubation.

| SMILES | Potency |
| --- | --- |
| C=C[C@H]1CN2CC[C@@H]1C[C@@H]2[C@@H](O)c1ccnc2ccc(OC)cc12 | inactive |
| COc1ccccc1N1CCN(CCN(C(=O)c2ccc(I)cc2)c2ccccn2)CC1 | inactive |
| O=C1O/C(=C/Br)CCC1c1cccc2ccccc12 (stereo not given) | inactive |
| COc1ccccc1CNCCCCCCNCCCCCCCCNCCCCCCNCc1ccccc1OC | inactive |
| N.N.O=C(O)C1(C(=O)O)CCC1.[Pt] | inactive |
| CNc1ncnc2c1ncn2[C@@H]1O[C@H](CO)[C@@H](O)[C@H]1O | inactive |
| S=C(S)OC1CC2CC1C1CCCC21 (stereo not given) | inactive |
| CCOC(=O)N1CCN(/[N+]([O-])=N/Oc2ccc([N+](=O)[O-])cc2[N+](=O)[O-])CC1 | inactive |
| NO | inactive |
| NC(N)=NC(=O)c1nc(Cl)c(N2CCCCCC2)nc1N | inactive |
| NC[C@H]1O[C@@H](n2cnc3c(N)ncnc32)[C@H](O)[C@@H]1O | inactive |
| C#C[C@]1(O)CC[C@H]2[C@@H]3CCC4=Cc5oncc5CC4(C)[C@H]3CCC21C (stereo not given in full) | inactive |
| COc1cc(SC)ccc1C(=O)N1CCC(Cc2ccccc2)CC1 | inactive |
| CC(C)NC[C@@H](O)c1ccc(O)c(O)c1 | inactive |
| NC(=S)NCCC[C@H](N)C(=O)O | inactive |
| NC(=O)C1=CN(C2OC(COP(=O)(O)OP(=O)(O)OC[C@H]3O[C@@H](n4cnc5c(N)ncnc54)[C@H](OP(=O)(O)O)[C@@H]3O)C(O)C2O)C=CC1 (stereo not given in full) | inactive |
| COc1cc2nc(N3CCN(C(=O)OCc4ccccc4)C(C(=O)NC(C)(C)C)C3)nc(N)c2cc1OC (stereo not given) | inactive |
| OCC1O[C@H]([S-])[C@H](O)[C@@H](O)[C@@H]1O.[Au+] (stereo not given in full) | inactive |
| CCCC1(C)C(C#N)(C#N)C1(C#N)C#N | inactive |
| CN(C)c1nc(N)c(C(=O)N=C(N)N)nc1Cl | inactive |

| SMILES | Potency |
| --- | --- |
| CCN(CC)c1ncnc2c1ncn2[C@@H]1O[C@H](COP(=O)(O)OP(=O)(O)C(Br)(Br)P(=O)(O)O)[C@@H](O)[C@H]1O | inactive |
| OCC1O[C@H](O)C(Cl)C(O)C1O (stereo not given in full) | inactive |
| CC1CN(S(=O)(=O)c2cccc3cnccc23)CCN1 (stereo not given) | inactive |
| CC(=O)N[C@H](C(=O)O)C(C)(C)SN=O | inactive |
| C=CC(C)=C[C@@]1(C)SC(=O)C(C)=C1O | inactive |
| O=C(O)c1cc(=O)c2c(Cl)cc(Cl)cc2[nH]1 | inactive |
| COC(=O)c1c(C)[nH]c(C)c1C(=O)c1ccccc1Cc1ccccc1 | inactive |
| NCCNC(=O)c1ncsc1-c1cccc(F)c1 | inactive |
| CCc1c(C(=O)NCCc2ccc(N3CCCCC3)cc2)[nH]c2ccc(Cl)cc12 | inactive |
| Cc1ccc(O)c(N=Nc2ccccc2)n1 | inactive |
| CNC(=O)[C@H]1O[C@@H](n2cnc3c(NCc4cccc(I)c4)ncnc32)[C@H](O)[C@@H]1O | inactive |
| O=C(O)c1cc([N+](=O)[O-])ccc1NCCCc1ccccc1 | inactive |
| C[N+](C)(C)CCOP(=O)(O)OP(=O)([O-])OC[C@H]1O[C@@H](n2ccc(N)nc2=O)[C@H](O)[C@@H]1O | inactive |
| O=c1[nH]c2cc([N+](=O)[O-])c([N+](=O)[O-])cc2[nH]c1=O | inactive |
| CCCCCCCCc1ccc(-c2ccc(C(=O)O)cc2)cc1 | inactive |
| CCCCCCCCCCCCCCCCCC(=O)OC(CC(=O)O)C[N+](C)(C)C (stereo not given) | inactive |
| C=C[C@@H]1CN2CC[C@@H]1C[C@H]2[C@H](O)c1ccnc2ccc(OC)cc12 | inactive |
| C[N+](C)(CCCCCC[N+](C)(C)CCCN1C(=O)c2cccc3cccc(c23)C1=O)CCCN1C(=O)c2cccc3cccc(c23)C1=O | inactive |
| OC[C@H]1O[C@@H](n2cnc3c(Nc4ccccc4)ncnc32)[C@H](O)[C@@H]1O | inactive |
| CO/S(=N\S(=O)(=O)c1ccc(Cl)cc1)c1ccc([N+](=O)[O-])cc1 (stereo not given) | inactive |
